{"source": "PubChem BioAssay (EPA / NIEHS)", "key": {"[1]": {"assay": "CCTE_Mundy_HCI_hN2_NOG_NeuriteCount: CCTE's Neurite Outgrowth Assay in human hN2 cells for Neurite Count, Mundy Lab (AID 2284219)", "outline": "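In this morphology assay, hNP1-derived neurons received test chemical 2 h post-plating and were fixed two days later in warm paraformaldehyde/sucrose containing Hoechst 33342. Neurites, labelled by rabbit anti-βIII-tubulin (1:800) and Alexa Fluor-488 (1:500), were counted automatically.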"}, "[2]": {"assay": "CCTE_Mundy_HCI_hN2_NOG_NeuriteLength: CCTE's Neurite Outgrowth Assay in human hN2 cells for Neurite Length, Mundy Lab (AID 2284220)", "outline": "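Using βIII-tubulin immunofluorescence and Hoechst nuclear counterstain, this component quantifies neurite length in hNP1-derived neurons.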"}, "[3]": {"assay": "CCTE_Mundy_HCI_hN2_NOG_NeuronCount: CCTE's Neurite Outgrowth Assay in human hN2 cells for Neuron Count, Mundy Lab (AID 2284221)", "description": "CCTE_Mundy_HCI_hN2_NOG is a multiplexed, cell-based-readout assay that uses immature neurons derived from hNP1 neuroprogenitor cells with measurements taken at 50.33 hours after chemical dosing in a microplate: 96-well plate.CCTE_Mundy_HCI_hN2_NOG_NeuronCount is one of four components of the CCTE_Mundy_HCI_hN2_NOG assay. It measures cell viability related to number of neurons using High Content Imaging of fluorescently labelled markers.[…] Using a type of morphology reporter, loss -of-signal activity can be used to understand developmental effects.\nExposure starts 2 hours post-plating by adding 10 ul of the working solution to 90 ul of media in the wells for a 1/10 dilution. Forty-eight hours after chemical treatment cells are fixed by direct addition of 100 ul of warm (37C) Dulbecco's phosphate buffered saline (DPBS) fixative solution containing 8% paraformaldehyde, 8% sucrose, and 0.1% of 3 mg/ml Hoechst 33342 into each well. Primary antibodies are prepared by dilution in Immunocytochemical Staining Buffer (ISB), 10X Dulbecco's PBS, 0.1% Saponin, 5% Bovine Serum Albumin, 0.5% NaN3 (Sodium Azide) and betaIII-tubulin (rabbit anti-betaIII-tubulin, 1:800) followed by Alexa Fluor-488 secondary (1:500) to label neuronal cell bodies and neurites. A Cellomics ArrayScan VTi HCS Reader is used for automated image acquisition and analysis of neurite outgrowth."}, "[4]": {"assay": "UKN2_HCS_IMR90_cell_viability: Viability Assessment in the University of Konstanz (UKN) Leist Lab Neural Crest Cell Migration Assay in human induced IMR90 Pluripotent Stem Cells (UKN2) (AID 2284233; active = hit-call score of the fitted dose curve at least 0.9, where 1 is the maximum; inactive = score below 0.9;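 also: cells exposed to compound for 24 h after a 24 h migration phase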)", "outline": "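cMINC format, iPSC-derived neural crest (IMR90); 24 h migration (EGF/FGF, N2-S), then 24 h toxicant. Calcein-AM/H-33342 stain 30 min; fluorescence intensity by HCS; DMSO-normalised, bidirectional fitting.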"}, "[5]": {"assay": "UKN4_HCS_LUHMES_cell_viability: Viability Assessment in the University of Konstanz (UKN) Leist Lab Neurite Outgrowth Assay in human LUHMES cells (UKN4) (AID 2284232; active = hit-call score of the fitted dose curve at least 0.9, where 1 is the maximum; inactive = score below 0.9)", "outline": "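Measured in replated, 2-day-differentiated LUHMES cells treated 24 h; stained 30 min with H-33342 and calcein-AM before high-content imaging.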"}}, "note": "Results filed as inconclusive are left out. The source made the active and inactive calls. The calls were made as follows, unless noted: active = hit-call score of the fitted dose curve at least 0.9, where 1 is the maximum; inconclusive = response in the unintended direction; inactive = score below 0.9."}
{"smiles": "CN(C)CCCN1c2ccccc2Sc2ccc(Cl)cc21", "values": [{"measurement": "AC50", "setting": "[1]", "value": "11 µM (active)"}, {"measurement": "AC50", "setting": "[2]", "value": "14.3 µM (active)"}, {"measurement": "AC50", "setting": "[3]", "value": "9.61 µM (active)"}, {"measurement": "AC50", "setting": "[4]", "value": "14.3 µM (active)"}]}
{"smiles": "O=C1NC(=O)C(c2ccccc2)(c2ccccc2)N1", "values": [{"measurement": "outcome", "setting": "[1]", "value": "inactive"}, {"measurement": "outcome", "setting": "[2]", "value": "inactive"}, {"measurement": "outcome", "setting": "[3]", "value": "inactive"}, {"measurement": "outcome", "setting": "[5]", "value": "inactive"}, {"measurement": "outcome", "setting": "[4]", "value": "inactive"}]}
{"smiles": "OCC(O)CO", "values": [{"measurement": "outcome", "setting": "[5]", "value": "inactive"}]}
